The source of these data is PubChem BioAssay (NCI).

The nature of test [1]: NCI Yeast Anticancer Drug Screen. Data for the rad50 strain (AID 155).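 Further: 0% = growth of vehicle-only cultures of the same strain.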 The note with it: S. cerevisiae rad50 strain growth inhibition, stronger effect = higher value. In outline:
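Cells are treated with compound, grown, and their growth is then scored against vehicle-only cultures of the same repair-deficient yeast strain.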

The nature of test [2]: NCI Yeast Anticancer Drug Screen. Data for the mec2-1 strain (AID 157). The note with it: S. cerevisiae mec2-1 strain, stronger effect = higher value. In outline: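 Using mec2-1 yeast: add compound, measure growth, express inhibition versus vehicle-treated cultures.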
Test [3] in a line: NCI Yeast Anticancer Drug Screen. Data for the sgs1 mgt1 strain (AID 161).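 Further: 0% = growth of cultures given vehicle only.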 The note with it: S. cerevisiae sgs1 mgt1 strain, stronger effect = higher value. The gist of the method: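 Growth of a repair-deficient yeast mutant was monitored after compound treatment and expressed as inhibition relative to vehicle-treated cultures.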
Test [4] is described as follows: NCI Yeast Anticancer Drug Screen. Data for the cln2 rad14 strain (AID 165).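 Further: 0% = growth equal to vehicle treated cultures.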 The note with it: S. cerevisiae cln2 rad14 strain, stronger effect = higher value. In outline:
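Yeast strain cln2 rad14, bearing defects in cell cycle control and DNA repair, serves as the test system; values reflect growth inhibition compared with vehicle.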

Test [5] in a line: NCI Yeast Anticancer Drug Screen. Data for the bub3 strain (AID 167). The note with it: S. cerevisiae bub3 mutant strain, stronger effect = higher value. The gist of the method:
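Part of a panel of yeast mutants defective in DNA damage repair or cell cycle regulation. Each strain is grown with compound, and inhibition is calculated relative to solvent-treated cultures.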

A short description of test [6]: NCI Yeast Anticancer Drug Screen. Data for the mlh1 rad18 strain (AID 175). The note with it: S. cerevisiae mlh1 rad18 strain growth inhibition, stronger effect = higher value. In outline:
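Steps: expose repair-defective yeast to compound; measure growth; express inhibition against vehicle-treated controls.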

Where [7] appears, read: at 5.0 µM (retest, dose inferred, filed as 0.5).
[8] abbreviates: at 50.0 µM (retest, dose inferred, filed as 5.0).

The panel holds about 79,000 compounds, 15% with a hit somewhere; the sample as a whole holds those more often. Values without a mark were called inactive. Activity calls are given as the source filed them. No stated cut-off is given here; in the data, active means growth inhibition above about 70%; inactive means the rest.

With `O=C(Cn1cnc2ccc([N+](=O)[O-])cc21)N1CCN(c2ccccc2)CC1`, the growth inhibition is -2% in test [1] (setting [7]); -7% in test [1] (setting [8]); 10.3% in test [1] (at 50.0 µM); 4% in test [2] (setting [7]); 8% in test [2] (setting [8]); 19.6% in test [2] (at 50.0 µM). Also, the growth inhibition in test [3] (setting [7]) is -25%; in test [3] (setting [8]) it was 2%; in test [3] (at 50.0 µM) it was 12.1%; in test [4] (setting [7]) it was 7%; in test [4] (setting [8]) it was -5%; in test [4] (at 50.0 µM) it was -53.6%. Further, the growth inhibition in test [5] (setting [7]) was 10%; in test [5] (setting [8]), 7%; in test [5] (at 50.0 µM), -15.4%; in test [6] (setting [7]), -9%; in test [6] (setting [8]) it was -22%; in test [6] (at 50.0 µM), 0.6%.
Take `O=C1C=CC(=O)c2c1oc1ccccc21`: the growth inhibition was 14% in test [1] (setting [7]); 98% (active) in test [1] (setting [8]); 60.7% in test [1] (at 50.0 µM); 6% in test [2] (setting [7]); 99% (active) in test [2] (setting [8]); 19% in test [2] (at 50.0 µM). Further, the growth inhibition in test [3] (setting [7]) is 13%; in test [3] (setting [8]), 99% (active); in test [3] (at 50.0 µM), 16.2%; in test [4] (setting [7]), 13%; in test [4] (setting [8]), 79% (active); in test [4] (at 50.0 µM) it was 48.5%. Besides, the growth inhibition was 30% in test [5] (setting [7]); 98% (active) in test [5] (setting [8]); 36% in test [5] (at 50.0 µM); 23% in test [6] (setting [7]); 98% (active) in test [6] (setting [8]); 57.8% in test [6] (at 50.0 µM).
`CC(=O)O[C@]1(C(C)=O)CC[C@H]2[C@@H]3C[C@H](C)C4=CC(=O)NCC[C@]4(C)[C@H]3CC[C@@]21C`: the growth inhibition in test [1] (setting [7]) is 0%; in test [1] (setting [8]) it was 87% (active); in test [1] (at 50.0 µM) it was 93.2% (active); in test [2] (setting [7]), 20%; in test [2] (setting [8]), 91% (active); in test [2] (at 50.0 µM), 94.6% (active). The growth inhibition in test [3] (setting [7]) is -20%; in test [3] (setting [8]), 90% (active); in test [3] (at 50.0 µM), 88% (active); in test [4] (setting [7]), 6%; in test [4] (setting [8]), 81% (active); in test [4] (at 50.0 µM), 90.1% (active). The growth inhibition in test [5] (setting [7]) was 14%; in test [5] (setting [8]) it was 92% (active); in test [5] (at 50.0 µM), 92% (active); in test [6] (setting [7]), 6%; in test [6] (setting [8]), 90% (active); in test [6] (at 50.0 µM), 94.5% (active).
As to `Cc1ccc(-c2c(C#N)c(-c3ccccc3)n(NS(=O)(=O)c3ccc(C)cc3)c(=O)c2C#N)cc1`, the growth inhibition was 26% in test [1] (setting [7]); 73% (active) in test [1] (setting [8]); 73.5% (active) in test [1] (at 50.0 µM); 28% in test [2] (setting [7]); 67% in test [2] (setting [8]); 79.1% (active) in test [2] (at 50.0 µM). Further, the growth inhibition was 35% in test [3] (setting [7]); 70% (active) in test [3] (setting [8]); 81% (active) in test [3] (at 50.0 µM); 52% in test [4] (setting [7]); 68% in test [4] (setting [8]); 80.8% (active) in test [4] (at 50.0 µM). The growth inhibition in test [5] (setting [7]) is 51%; in test [5] (setting [8]) it was 70% (active); in test [5] (at 50.0 µM) it was 81.7% (active); in test [6] (setting [7]) it was 34%; in test [6] (setting [8]), 72% (active); in test [6] (at 50.0 µM), 77.2% (active).
Turning to `COc1ccc2c(C)cc(N/N=C/c3ccc(OC)c4ccccc34)nc2c1`, the growth inhibition is 27% in test [1] (setting [7]); 98% (active) in test [1] (setting [8]); 89.7% (active) in test [1] (at 50.0 µM); 51% in test [2] (setting [7]); 99% (active) in test [2] (setting [8]); 36.8% in test [2] (at 50.0 µM). In addition, the growth inhibition in test [3] (setting [7]) was 66%; in test [3] (setting [8]), 99% (active); in test [3] (at 50.0 µM) it was 91% (active); in test [4] (setting [7]), 0%; in test [4] (setting [8]) it was 99% (active); in test [4] (at 50.0 µM) it was 35.5%. Further, the growth inhibition is 9% in test [5] (setting [7]); 99% (active) in test [5] (setting [8]); 52% in test [5] (at 50.0 µM); 42% in test [6] (setting [7]); 98% (active) in test [6] (setting [8]); 39.9% in test [6] (at 50.0 µM).
Consider `O=C(O)[C@@H]1CCCC[C@@H]1C(=O)N(C1CCCCC1)C1CCCCC1`, for which the growth inhibition in test [1] (setting [7]) is -4%; in test [1] (setting [8]), 79% (active); in test [1] (at 50.0 µM) it was 45.1%; in test [2] (setting [7]), -15%; in test [2] (setting [8]), 86% (active); in test [2] (at 50.0 µM) it was 14%. The growth inhibition in test [3] (setting [7]) was 8%; in test [3] (setting [8]), 73% (active); in test [3] (at 50.0 µM), 59%; in test [4] (setting [7]), -7%; in test [4] (setting [8]) it was 96% (active); in test [4] (at 50.0 µM) it was 28.6%. In addition, the growth inhibition in test [5] (setting [7]) is -5%; in test [5] (setting [8]) it was 96% (active); in test [5] (at 50.0 µM), 9.45%.
For the compound `CCOP(=O)(CCCOc1cc(Cl)c(Cl)cc1Cl)OCC`, the growth inhibition in test [1] (setting [7]) was 1%; in test [1] (setting [8]), 99% (active); in test [1] (at 50.0 µM) it was 98.7% (active); in test [2] (setting [7]) it was 2%; in test [2] (setting [8]), 99% (active); in test [2] (at 50.0 µM), 98.9% (active). Further, the growth inhibition is 14% in test [3] (setting [7]); 100% (active) in test [3] (setting [8]); 99% (active) in test [3] (at 50.0 µM); 7% in test [4] (setting [7]); 99% (active) in test [4] (setting [8]); 93.7% (active) in test [4] (at 50.0 µM). Besides, the growth inhibition in test [5] (setting [7]) was 6%; in test [5] (setting [8]) it was 99% (active); in test [5] (at 50.0 µM) it was 94.2% (active); in test [6] (setting [7]), 2%; in test [6] (setting [8]) it was 99% (active); in test [6] (at 50.0 µM), 98.6% (active).
In the case of `CC(C)C(OC(=O)c1ccc(NCc2cc(O)ccc2O)cc1)C(C)C`, the growth inhibition is 21% in test [1] (setting [7]); 97% (active) in test [1] (setting [8]); 89.5% (active) in test [1] (at 50.0 µM); 23% in test [2] (setting [7]); 99% (active) in test [2] (setting [8]); 92% (active) in test [2] (at 50.0 µM). Moreover, the growth inhibition in test [3] (setting [7]) is 35%; in test [3] (setting [8]) it was 99% (active); in test [3] (at 50.0 µM), 90.6% (active); in test [4] (setting [7]), 21%; in test [4] (setting [8]) it was 99% (active); in test [4] (at 50.0 µM), 88% (active). For the same compound, the results for the growth inhibition in test [5] (setting [7]), in test [5] (setting [8]) and in test [5] (at 50.0 µM) were 29%, 99% (active) and 89.8% (active), respectively.
Consider `O=C(CBr)c1ccc2cc(Br)c3ccccc3c2c1`, for which the growth inhibition is 55% in test [1] (setting [7]); 94% (active) in test [1] (setting [8]); 64% in test [1] (at 50.0 µM); 84% (active) in test [2] (setting [7]); 96% (active) in test [2] (setting [8]); 44% in test [2] (at 50.0 µM). Moreover, the growth inhibition in test [3] (setting [7]) was 98% (active); in test [3] (setting [8]), 95% (active); in test [3] (at 50.0 µM) it was 68.5%; in test [4] (setting [7]), 16%; in test [4] (setting [8]), 92% (active); in test [4] (at 50.0 µM), 46.1%. Moreover, the growth inhibition in test [5] (setting [7]) is 81% (active); in test [5] (setting [8]), 94% (active); in test [5] (at 50.0 µM), 41.1%; in test [6] (setting [7]), 83% (active); in test [6] (setting [8]) it was 95% (active); in test [6] (at 50.0 µM), 61%.
Regarding `CCOC(=O)NC(NC(=O)OCC)C(=O)Nc1cccc2c(OC(=O)C(NC(=O)OCC)NC(=O)OCC)c(N=Nc3ccc(S(=O)(=O)Nc4nccs4)cc3)cc(N=Nc3ccc(S(=O)(=O)Nc4nccs4)cc3)c12` (tested in a mixture with another compound), the growth inhibition is 94% (active) in test [1] (setting [7]); 43% in test [1] (setting [8]); 78.7% (active) in test [1] (at 50.0 µM); 97% (active) in test [2] (setting [7]); 59% in test [2] (setting [8]); 74.9% (active) in test [2] (at 50.0 µM). For the same compound, the growth inhibition in test [3] (setting [7]) was 96% (active); in test [3] (setting [8]) it was 58%; in test [3] (at 50.0 µM), 65.8%; in test [4] (setting [7]), 95% (active); in test [4] (setting [8]), 70% (active); in test [4] (at 50.0 µM) it was 70.3% (active). Further, the growth inhibition in test [5] (setting [7]) is 95% (active); in test [5] (setting [8]), 59%; in test [5] (at 50.0 µM), 61.8%; in test [6] (setting [7]), 88% (active); in test [6] (setting [8]), 29%; in test [6] (at 50.0 µM) it was 83.1% (active).
